Data: PubChem BioAssay (NCATS)
Unmarked numbers belong to inactive results.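 How the source made its calls: active means compounds whose dose series gives a full or clear partial fitted curve of increased nuclear translocation; inconclusive means weak partial curve or effect only at the top dose; inactive means no dose-dependent translocation response.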

Target: Glucocorticoid receptor (Homo sapiens) (UniProt P04150)
Experiment: GR-GFP Redistribution (AID 450)
Conditions: U2OS GR-GFP nuclear translocation, laser cytometry, 2 h; series mostly up to 20.6 µM
Potency means the concentration at half of the fitted maximal effect.

Chain of Glucocorticoid receptor (Homo sapiens) (P04150 whole entry, looked up): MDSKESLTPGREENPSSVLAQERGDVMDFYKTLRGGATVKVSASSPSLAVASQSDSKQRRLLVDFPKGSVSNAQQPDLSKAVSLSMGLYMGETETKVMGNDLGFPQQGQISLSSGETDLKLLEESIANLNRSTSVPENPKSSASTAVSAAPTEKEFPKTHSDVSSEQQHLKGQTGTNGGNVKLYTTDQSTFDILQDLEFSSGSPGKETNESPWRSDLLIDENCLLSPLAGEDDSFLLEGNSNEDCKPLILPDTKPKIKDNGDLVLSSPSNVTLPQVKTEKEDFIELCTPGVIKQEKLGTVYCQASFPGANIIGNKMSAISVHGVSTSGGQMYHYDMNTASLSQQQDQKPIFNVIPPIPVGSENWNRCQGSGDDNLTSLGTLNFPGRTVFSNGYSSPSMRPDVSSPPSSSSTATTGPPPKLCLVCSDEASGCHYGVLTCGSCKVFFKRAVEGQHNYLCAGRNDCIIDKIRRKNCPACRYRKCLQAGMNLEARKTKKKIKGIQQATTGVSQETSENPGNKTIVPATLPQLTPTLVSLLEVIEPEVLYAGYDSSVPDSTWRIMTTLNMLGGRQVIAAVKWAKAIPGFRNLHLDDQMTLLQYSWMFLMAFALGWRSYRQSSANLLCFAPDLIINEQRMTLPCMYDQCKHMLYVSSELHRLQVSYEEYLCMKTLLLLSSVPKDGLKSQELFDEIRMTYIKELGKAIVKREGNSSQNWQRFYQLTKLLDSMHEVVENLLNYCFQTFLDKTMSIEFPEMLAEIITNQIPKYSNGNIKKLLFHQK

SMILES | Potency [µM]
COC(=O)c1ccc(N2C(=O)CC(N3CCN(C(=O)c4ccco4)CC3)C2=O)cc1 (stereo not given) | > 20.6
COC(=O)c1cc(Br)c(=O)n(Cc2ccco2)c1 | > 20.6
CC(=O)c1c(OCC(=O)O)ccc2c(C)cc(=O)oc12 | > 20.6
COc1cccc(C2C(C(=O)c3cccs3)=C(O)C(=O)N2c2cc(C)on2)c1 (stereo not given) | > 20.6
CCn1cc(C(=O)NCC2CCCO2)c(=O)c2cc(F)c(N3CCN(C)CC3)cc21 (stereo not given) | > 20.6
C(=N\n1cnnc1)/c1cccc(Oc2ccccc2)c1 | > 20.6
CC1(C)CNC(=O)c2sc(N3CCOCC3)nc2C1 | > 20.6
COc1cc(-n2c3nc4ccccc4nc3c3c(=O)n(Cc4ccco4)cnc32)cc(OC)c1OC | > 20.6
COc1ccccc1-n1c(N)c(C(=O)NCC2CCCO2)c2nc3ccccc3nc21 (stereo not given) | > 20.6
O=C(NCCC1=CCCCC1)c1ccc(=O)oc1 | > 20.6
Cc1ccc(OCC(=O)NCC(=O)n2nc(C)cc2C)cc1 | > 20.6
COc1ccc2[nH]c(C)c(C(=O)CN3CCc4cc(OC)c(OC)cc4C3)c2c1 | > 20.6
COc1cc(C(=O)Nc2nccs2)cc(OC)c1OC | > 20.6
COc1ccc(OCC(=O)OCCN(C)C)cc1 | > 20.6
O=C(O)c1cc2n(n1)C(C(F)(F)F)CC(c1ccccc1)N2 (stereo not given) | > 20.6
O=C(NCCCn1ccnc1)C(Cc1ccccc1)N1C(=O)c2ccccc2C1=O (stereo not given) | > 20.6
Cc1nnc2n(Cc3ccccc3)c(=O)c3c4c(sc3n12)CN(Cc1ccccc1)CC4 | > 20.6
COc1ccc(N/C(=N\c2nc(C)cc(C)n2)NC(=O)C(C)C)cc1OC | > 20.6
CN1C(=O)NC(NC(=O)c2ccco2)(C(F)(F)F)C1=O (stereo not given) | > 20.6
Cc1ccc(C(=O)NCC(C)(C)O)cc1 | > 20.6

SMILES | Potency [µM]
Cc1ccc(N(CC(=O)O)C2SC(=O)NC2=O)cc1 (stereo not given) | > 20.6
CC(C)N1CCc2c(sc(N)c2C#N)C1 | > 20.6
CC1(c2ccco2)NC(=O)NC1=O (stereo not given) | > 20.6
CCCSc1nc(C)c(CC(=O)OCC)c(=O)[nH]1 | > 20.6
C/C(=N\O)c1c(C)c2ccccc2n1C | > 20.6
CN1CC(=O)Nc2ccc(F)cc2C1=O | > 20.6
O=C(c1coc(=O)c(Br)c1)N1CCOCC1 | > 20.6
C=CCN(C(=O)CCC(=O)O)C1CC(=O)N(c2ccc(OCCC)cc2)C1=O (stereo not given) | > 20.6
CC(C)OC(=O)c1sc2nc3c(cc2c1N)C(=O)CCC3 | > 20.6
c1cncc(Oc2cccc(Oc3cccnc3)c2)c1 | > 20.6
CC1(C)Cc2[nH]c(=O)c(C#N)cc2CS1 | > 20.6
COC(=O)c1ccc(C2/C(=C(/O)c3ccc(OC)cc3)C(=O)C(=O)N2c2cc(C)on2)cc1 (stereo not given) | > 20.6
Nc1nonc1-c1noc(N2CCOCC2)n1 | > 20.6
COc1ccc(C2=CC(c3cccc(OC)c3)n3nnnc3N2)cc1 (stereo not given) | > 20.6
CCOC(=O)c1[nH]c2cc3c(cc2c1NC(=O)CN1CC(C)CC(C)C1)OCO3 (stereo not given) | > 20.6
CCc1cc2c(=O)c(-c3cscn3)coc2c(CN(C)C)c1O | > 20.6
Cc1c(C=NCCOCc2ccccc2)cnn1C | > 20.6
Cc1cc(=O)oc(C)c1C(=O)NCCNC(=O)c1c(C)cc(=O)oc1C | > 20.6
CC(C)(C#N)C(C)(C)c1nn[nH]n1 | > 20.6
N/C(=N\S(=O)(=O)c1ccc(Cl)s1)c1ccccc1 | > 20.6
